Among the data in ChEMBL document CHEMBL3433997, “St. Jude Leishmania screening dataset” (2016) are inhibition values, retold here.

Several values for one entry are separate records, joined by “and”; a condition that tells them apart may be missing. Equal entries are not always repeated.

Solute carrier family 2, facilitated glucose transporter member 1 (Homo sapiens), sequence (P11166 whole entry): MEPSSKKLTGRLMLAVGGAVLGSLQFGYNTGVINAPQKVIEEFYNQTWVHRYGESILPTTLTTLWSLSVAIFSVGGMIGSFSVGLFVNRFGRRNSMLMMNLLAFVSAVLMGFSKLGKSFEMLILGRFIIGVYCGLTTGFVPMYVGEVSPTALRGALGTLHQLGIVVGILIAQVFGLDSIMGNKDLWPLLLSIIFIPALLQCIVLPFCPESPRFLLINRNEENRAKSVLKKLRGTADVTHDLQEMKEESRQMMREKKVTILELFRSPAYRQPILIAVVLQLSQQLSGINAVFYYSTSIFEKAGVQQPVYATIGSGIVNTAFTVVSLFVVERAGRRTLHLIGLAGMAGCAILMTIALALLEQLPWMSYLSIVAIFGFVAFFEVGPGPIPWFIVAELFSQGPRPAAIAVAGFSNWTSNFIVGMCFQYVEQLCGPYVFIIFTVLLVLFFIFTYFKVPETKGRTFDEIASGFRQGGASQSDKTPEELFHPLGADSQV

This assay concerns the target Solute carrier family 2, facilitated glucose transporter member 1 (Homo sapiens) (UniProt P11166). As to the kind of experiment: ST_JUDE_LEISH: Cytotoxicity at 2uM final concentration against transgenic Leishmania Mexicana promastigotes LmGLUT1 that are glucose transport deficient and complemented with the human glucose transporter GLUT1. Activity is measured by DNA content using SYBR green in vitro. It counts as functional.
The term inhibition denotes the change of the read-out against control, counted positive when it falls. Turning to `Fc1ccc2[nH]cc(CCN3CCC(CNCc4ccccc4)CC3)c2c1`, the inhibition came out at 6.4%.

For `CN1CC=C(c2c[nH]c3ccc(Oc4ccccc4)cc23)CC1`, the inhibition worked out at 0.93%.

As to `Cn1nc(-c2ccc(S(=O)(=O)NC3CCC(CN4CCC(c5c[nH]c6ccccc56)CC4)CC3)s2)cc1C(F)(F)F` (centres undefined), the inhibition was 5.26% and 1.76%.

As to `O=C(NC1CCN(CC2(c3ccc(Cl)cc3)CCC2)CC1)c1cscn1`, the inhibition was 1.16%.

`CNC(=O)c1ccc2[nH]cc(C3CCN(CC4CCC(NC(=O)/C=C/c5ccccc5Cl)CC4)CC3)c2c1` (centres undefined): the inhibition worked out at 10.8%.

Regarding `COc1cccc(/C=C/C(=O)NC2CCC(CN3CCC(c4c[nH]c5ccccc45)CC3)CC2)c1` (centres undefined), the inhibition is 2.16% and -1.74%.

In the case of `CCCCCSc1cc(O)c(C(CNC)C(C)C)cc1OC` (centres undefined), the inhibition amounted to 1.1%.

As to `O=C(Nc1ccccc1C(F)(F)F)NC1CCC(CN2CCC(c3c[nH]c4ccccc34)CC2)CC1` (centres undefined), the inhibition is 7.14% and 3.61%.

For `Cc1cc(NC(=O)[C@@H](Nc2ccc(C#N)c3ccccc23)C2CCCCC2)ccc1F`, the inhibition is -1.97%.

Take `c1ccc(C(OCCC2CCN(Cc3cccnc3)CC2)c2ccccc2)cc1`: the inhibition came out at 0.62%.

Consider `CC(=O)Nc1ccc(CN2CCC(N(C)c3ccc(NC(=O)c4cccc(C)c4)cc3)CC2)cc1`, for which the inhibition stood at 8.7%.

Regarding `N#Cc1c(F)cc(N2CCC(NCC[C@H](N)Cc3ccc(F)c(F)c3)CC2)cc1F`, the inhibition was determined as 2.18%.

As for `Cc1cc(NC(=O)[C@H](CC(C)C)Nc2ccc(C#N)c3ccccc23)ccc1F`, the inhibition came to 0.56%.

For the molecule `CC[C@H]1CN2CC[C@@H]1C[C@H]2[C@H](O)c1cc(N2CCC(O)(c3ccccc3)CC2)nc2ccc(OC)cc12`, the inhibition amounted to 5.33%.

Turning to `Cc1ccc(CC(C)NCC(O)c2cccc([N+](=O)[O-])c2)cc1` (centres undefined), the inhibition is 0.3%.

Consider `Cc1ccc(/C=C/C(=O)NC2CCC(CN3CCC(c4c[nH]c5ccccc45)CC3)CC2)cc1C` (centres undefined), for which the inhibition was 3.87% and 0.74%.

Take `CSc1nccc(-c2ccc(S(=O)(=O)NC3CCC(CN4CCC(c5c[nH]c6ccccc56)CC4)CC3)s2)n1` (centres undefined): the inhibition was 2.14% and 2.23%.

For the molecule `CNCCN(C)C(=O)Oc1c(Br)c(C)nc(C)c1-c1ccc(Oc2ccc(OC(F)(F)F)cc2)cc1`, the inhibition is 2.73%.

Turning to `Oc1ccc2[nH]cc(C3=CCN(CCc4ccccc4)CC3)c2c1`, the inhibition amounted to 15.8%.

Take `CC[C@H]1CN2CC[C@@H]1C[C@@H]2[C@@H](O)c1cc(-c2ccc(F)cc2)nc2ccc(OC)cc12`: the inhibition was found to be 4.08%.

Consider `CC(Cc1ccc(SC(C)(C)C)cc1)NCC(O)c1cccc(Cl)c1` (centres undefined), for which the inhibition is -1.59%.

As to `CC(C)CNCc1ccc(-c2cccc(CN(C(=O)CCC3CCCC3)C3CCN(Cc4ccccc4)CC3)c2)cc1`, the inhibition is 16.4%.

Take `O=C(/C=C/c1ccc(Cl)c(Cl)c1)NC1CCC(CN2CCC(c3c[nH]c4cc(O)ccc34)CC2)CC1` (centres undefined): the inhibition came to 3.03%.

As to `O=C(NC1CCC(CN2CCC(c3c[nH]c4ccccc34)CC2)CC1)c1[nH]c(=O)[nH]c(=O)c1F` (centres undefined), the inhibition is -0.09%.

For the molecule `O=C(CCCCCc1ccccc1)NC1CCC(CN2CCC(c3c[nH]c4ccccc34)CC2)CC1` (centres undefined), the inhibition was found to be 0.89%.

For `CN(c1cc(NC(=O)c2cccs2)ccn1)C1CCN(Cc2ccccc2)CC1`, the inhibition was determined as 0.59%.

Regarding `CC(C)CCNC(=O)c1cc(C(=O)c2cc(F)ccc2O)cn(CCC(C)C)c1=O`, the inhibition turned out to be 3.21%.

For `Cn1c(C2CC3CCC(C2)N3CC2CCC(NC(=O)/C=C/c3ccc(Cl)c(Cl)c3)CC2)nc2ccccc21` (centres undefined), the inhibition was determined as 4.11%.

For the molecule `CC(C)CNCc1ccc(-c2ccc(CN(C(=O)Nc3ccccc3)C3CCN(Cc4ccccc4)CC3)cc2)cc1`, the inhibition is 3.1%.

With `S=C(Nc1ccc2c(c1)OCCO2)NC1CCC(CN2CCC(c3c[nH]c4ccccc34)CC2)CC1` (centres undefined), the inhibition is 0.68% and -2.92%.

`CCOc1ccc(CN(CCc2ccc3c(c2)OCO3)Cc2cc(OC)ccc2O)cc1`: the inhibition stood at 4.49%.

On to `CC(C)n1ncc2c(C(=O)Nc3ccc(C#N)c(Cl)c3)cc(C3CC3)nc21`, for which the inhibition was found to be 2.24%.

In the case of `Cc1nc(-c2ccc(-c3ccc(C(=O)Nc4ccc5c(c4)C4(CCNCC4)CO5)cc3)c(C)c2)no1`, the inhibition stood at 2.05%.

In the case of `COc1ccc2[nH]cc(C3CCN(Cc4ccc(NC(=O)c5ccc(-c6ccccc6)cc5)cc4)CC3)c2c1`, the inhibition was determined as 3.87%.

In the case of `OC(CNC12CC3CC(CC(C3)C1)C2)c1cccc(C(F)(F)F)c1` (centres undefined), the inhibition was -1.52%.

With `N#Cc1ccc(N(CC(=O)NCCc2ccccc2)CC2CC2)c2ccccc12`, the inhibition worked out at 1.68%.

Turning to `CC(Cc1ccc(NC(=O)[C@@H](C)NCCc2cccc(Cl)c2)cc1)NCCc1cccc(Cl)c1` (some centres undefined), the inhibition was determined as 0.67%.

Turning to `COc1cccc(C(=O)C2CC2CN2CC=C(c3c[nH]c4cccc(Br)c34)CC2)c1` (centres undefined), the inhibition was 1.59%.

In the case of `O=C(NC1CCC(CN2CCC(c3c[nH]c4ccccc34)CC2)CC1)C1(O)c2ccccc2-c2ccccc21` (centres undefined), the inhibition worked out at 1.4%.
